# Source: the supplement of paper PMC10037445
# Over roughly 2,900 compounds, “NF-kB SEAP reporter activity, fold change vs agonist alone” has its median near 0.99; the highest 2% begin near 2.6. Many of the other results were omitted from the sample, so the highest values are more common in it than they were.
# Tests used:
# RAW-Dual [1] = test: NF-kB SEAP reporter activity, fold change vs agonist alone; higher = enhanced NF-kB activity; conditions: library stock concentration (final ~1000-fold dilution): 10 mM
# Outline: (§1)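 Reporter activity is given as fold change relative to agonist-alone wells. To measure it, 50 nL of library stock was pin-tooled onto RAW-Dual macrophages (50,000 cells/well, DMEM, 384-well plates), a PRR agonist followed 1 h later, and cells stayed at 37 °C, 5% CO2. Twenty hours on, supernatant was assayed for IRF (QuantiLuc luminescence) and NF-κB (QuantiBlue, 620 nm absorbance), and wells under 70% of agonist-control IncuCyte confluency in both mask sets were marked cytotoxic.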
# RAW-Dual [2] = test: NF-kB SEAP reporter activity, fold change vs agonist alone; cytotoxicity flag (confluency mask): not cytotoxic; higher = enhanced NF-kB activity
# Outline: as §1
# RAW-Dual [3] = test: NF-kB SEAP reporter activity, fold change vs agonist alone; cytotoxicity flag (confluency mask): cytotoxic (confluency <70% of control); higher = enhanced NF-kB activity
# Outline: as §1
# [4] = cytotoxicity flag (confluency mask): not cytotoxic, agonist: Imiquimod (TLR7) […]
# [5] = cytotoxicity flag (confluency mask): not cytotoxic, agonist: MPLA (TLR4) […]
# [6] = agonist: ODN 1826 (TLR9) 0.5 ug/mL
# [7] = agonist: Pam2CSK4 (TLR2/6) 0.1 ug/mL
# [8] = agonist: Pam3CSK4 (TLR2/1) 0.1 ug/mL
# [9] = cytotoxicity flag (confluency mask): cytotoxic (confluency <70% of control), agonist: Imiquimod (TLR7) […]
# [10] = cytotoxicity flag (confluency mask): cytotoxic (confluency <70% of control), agonist: MPLA (TLR4) […]
compound,measurement,setting,value
CC(C)(NS(=O)(=O)c1ccc2c(Cl)cnc(NC(=N)N)c2c1)C(=O)O.Cl,NF-kB SEAP reporter activity,RAW-Dual [1]; [4],0.99
same,NF-kB SEAP reporter activity,RAW-Dual [1]; [5],0.923
CC(C)(NS(=O)(=O)c1ccc2c(Cl)cnc(NC(=N)N)c2c1)C(=O)O.Cl (library stock concentration (final ~1000-fold dilution): 10 mM),NF-kB SEAP reporter activity,RAW-Dual [2]; agonist: LPS (TLR4) 0.1 ug/mL,1.1
same,NF-kB SEAP reporter activity,RAW-Dual [2]; [6],1.01
same,NF-kB SEAP reporter activity,RAW-Dual [2]; [7],0.913
same,NF-kB SEAP reporter activity,RAW-Dual [2]; [8],0.764
Cl.Nc1ncccc1-c1nc2ccc(-c3ccccc3)nc2n1-c1ccc(C2(N)CCC2)cc1,NF-kB SEAP reporter activity,RAW-Dual [1]; [9],1.7
same,NF-kB SEAP reporter activity,RAW-Dual [1]; [10],1.8
Cl.Nc1ncccc1-c1nc2ccc(-c3ccccc3)nc2n1-c1ccc(C2(N)CCC2)cc1 (library stock concentration (final ~1000-fold dilution): 10 mM),NF-kB SEAP reporter activity,RAW-Dual [3]; agonist: LPS (TLR4) 0.1 ug/mL,0.954
same,NF-kB SEAP reporter activity,RAW-Dual [3]; [6],0.218
same,NF-kB SEAP reporter activity,RAW-Dual [3]; [7],0.921
same,NF-kB SEAP reporter activity,RAW-Dual [3]; [8],1.38
COc1cc2c(cc1OC)C1CC(OC(=O)C(N)C(C)C)C(CC(C)C)CN1CC2.Cc1ccc(S(=O)(=O)O)cc1.Cc1ccc(S(=O)(=O)O)cc1 (stereo not given),NF-kB SEAP reporter activity,RAW-Dual [1]; [4],1.07
same,NF-kB SEAP reporter activity,RAW-Dual [1]; [5],1.11
COc1cc2c(cc1OC)C1CC(OC(=O)C(N)C(C)C)C(CC(C)C)CN1CC2.Cc1ccc(S(=O)(=O)O)cc1.Cc1ccc(S(=O)(=O)O)cc1 (stereo not given) (library stock concentration (final ~1000-fold dilution): 10 mM),NF-kB SEAP reporter activity,RAW-Dual [2]; agonist: LPS (TLR4) 0.1 ug/mL,1.11
same,NF-kB SEAP reporter activity,RAW-Dual [2]; [6],0.207
same,NF-kB SEAP reporter activity,RAW-Dual [2]; [7],0.856
same,NF-kB SEAP reporter activity,RAW-Dual [2]; [8],0.889
CC1CCN(C(=O)CC#N)CC1N(C)c1ncnc2[nH]ccc12 (stereo not given),NF-kB SEAP reporter activity,RAW-Dual [1]; [4],1.31
same,NF-kB SEAP reporter activity,RAW-Dual [1]; [5],1.05
CC1CCN(C(=O)CC#N)CC1N(C)c1ncnc2[nH]ccc12 (stereo not given) (library stock concentration (final ~1000-fold dilution): 10 mM),NF-kB SEAP reporter activity,RAW-Dual [2]; agonist: LPS (TLR4) 0.1 ug/mL,0.799
same,NF-kB SEAP reporter activity,RAW-Dual [2]; [6],1.27
same,NF-kB SEAP reporter activity,RAW-Dual [2]; [7],1.33
same,NF-kB SEAP reporter activity,RAW-Dual [2]; [8],1.51
CC(=O)OC1CCC2(C)C(=CCC3C2CCC2(C)C(c4cccnc4)=CCC32)C1 (stereo not given) (library stock concentration (final ~1000-fold dilution): 10 mM),NF-kB SEAP reporter activity,RAW-Dual [2]; agonist: LPS (TLR4) 0.1 ug/mL,0.898
same,NF-kB SEAP reporter activity,RAW-Dual [2]; [6],1.06
same,NF-kB SEAP reporter activity,RAW-Dual [2]; [7],0.97
same,NF-kB SEAP reporter activity,RAW-Dual [2]; [8],1.97
CC(=O)OC1CCC2(C)C(=CCC3C2CCC2(C)C(c4cccnc4)=CCC32)C1 (stereo not given),NF-kB SEAP reporter activity,RAW-Dual [1]; [4],1.12
same,NF-kB SEAP reporter activity,RAW-Dual [1]; [5],1.05
COc1cc2oc(=O)ccc2c(OC)c1CC(O)C(C)(C)O (stereo not given),NF-kB SEAP reporter activity,RAW-Dual [1]; [4],0.936
same,NF-kB SEAP reporter activity,RAW-Dual [1]; [5],0.984
COc1cc2oc(=O)ccc2c(OC)c1CC(O)C(C)(C)O (stereo not given) (library stock concentration (final ~1000-fold dilution): 10 mM),NF-kB SEAP reporter activity,RAW-Dual [2]; agonist: LPS (TLR4) 0.1 ug/mL,1.11
same,NF-kB SEAP reporter activity,RAW-Dual [2]; [6],0.972
same,NF-kB SEAP reporter activity,RAW-Dual [2]; [7],1.08
same,NF-kB SEAP reporter activity,RAW-Dual [2]; [8],1.38
CC(C)(C)c1nc(-c2cccc(NS(=O)(=O)c3c(F)cccc3F)c2F)c(-c2ccnc(N)n2)s1,NF-kB SEAP reporter activity,RAW-Dual [1]; [9],2.07
same,NF-kB SEAP reporter activity,RAW-Dual [1]; [10],1.89
CC(C)(C)c1nc(-c2cccc(NS(=O)(=O)c3c(F)cccc3F)c2F)c(-c2ccnc(N)n2)s1.CS(=O)(=O)O,NF-kB SEAP reporter activity,RAW-Dual [1]; [5],1.93
CC(C)(C)c1nc(-c2cccc(NS(=O)(=O)c3c(F)cccc3F)c2F)c(-c2ccnc(N)n2)s1 (library stock concentration (final ~1000-fold dilution): 10 mM),NF-kB SEAP reporter activity,RAW-Dual [3]; agonist: LPS (TLR4) 0.1 ug/mL,3.02
same,NF-kB SEAP reporter activity,RAW-Dual [3]; [6],3.35
same,NF-kB SEAP reporter activity,RAW-Dual [3]; [7],2
same,NF-kB SEAP reporter activity,RAW-Dual [3]; [8],1.57
CC(C)(C)c1nc(-c2cccc(NS(=O)(=O)c3c(F)cccc3F)c2F)c(-c2ccnc(N)n2)s1.CS(=O)(=O)O (library stock concentration (final ~1000-fold dilution): 10 mM),NF-kB SEAP reporter activity,RAW-Dual [2]; agonist: LPS (TLR4) 0.1 ug/mL,3.17
same,NF-kB SEAP reporter activity,RAW-Dual [2]; [6],3.05
same,NF-kB SEAP reporter activity,RAW-Dual [2]; [7],2.08
same,NF-kB SEAP reporter activity,RAW-Dual [2]; [8],1.78
CC(C)c1c(-c2ccccc2)[nH]c2c(C#N)cnn2c1=O.Cl,NF-kB SEAP reporter activity,RAW-Dual [1]; [4],0.757
same,NF-kB SEAP reporter activity,RAW-Dual [1]; [5],0.99
CC(C)c1c(-c2ccccc2)[nH]c2c(C#N)cnn2c1=O.Cl (library stock concentration (final ~1000-fold dilution): 10 mM),NF-kB SEAP reporter activity,RAW-Dual [2]; agonist: LPS (TLR4) 0.1 ug/mL,0.8
same,NF-kB SEAP reporter activity,RAW-Dual [2]; [6],0.816
same,NF-kB SEAP reporter activity,RAW-Dual [2]; [7],0.507
same,NF-kB SEAP reporter activity,RAW-Dual [2]; [8],0.52
CN1CCN(C(c2ccccc2)c2ccccc2)CC1.Cl.Cl,NF-kB SEAP reporter activity,RAW-Dual [1]; [4],0.9
same,NF-kB SEAP reporter activity,RAW-Dual [1]; [5],0.897
CN1CCN(C(c2ccccc2)c2ccccc2)CC1.Cl.Cl (library stock concentration (final ~1000-fold dilution): 10 mM),NF-kB SEAP reporter activity,RAW-Dual [2]; agonist: LPS (TLR4) 0.1 ug/mL,1.15
same,NF-kB SEAP reporter activity,RAW-Dual [2]; [6],0.595
same,NF-kB SEAP reporter activity,RAW-Dual [2]; [7],1.04
same,NF-kB SEAP reporter activity,RAW-Dual [2]; [8],1.02
O.S=c1nc[nH]c2nc[nH]c12,NF-kB SEAP reporter activity,RAW-Dual [1]; [4],0.752
same,NF-kB SEAP reporter activity,RAW-Dual [1]; [5],0.963
O.S=c1nc[nH]c2nc[nH]c12 (library stock concentration (final ~1000-fold dilution): 10 mM),NF-kB SEAP reporter activity,RAW-Dual [2]; agonist: LPS (TLR4) 0.1 ug/mL,1.05
same,NF-kB SEAP reporter activity,RAW-Dual [2]; [6],0.808
same,NF-kB SEAP reporter activity,RAW-Dual [2]; [7],0.594
same,NF-kB SEAP reporter activity,RAW-Dual [2]; [8],0.684
COc1ccc(-c2oc3c(CC=C(C)C)c(OC4OC(CO)C(O)C(O)C4O)cc(O)c3c(=O)c2OC2OC(C)C(O)C(O)C2O)cc1 (stereo not given) (library stock concentration (final ~1000-fold dilution): 10 mM),NF-kB SEAP reporter activity,RAW-Dual [2]; agonist: LPS (TLR4) 0.1 ug/mL,1.57
same,NF-kB SEAP reporter activity,RAW-Dual [2]; [6],0.992
same,NF-kB SEAP reporter activity,RAW-Dual [2]; [7],1.14
same,NF-kB SEAP reporter activity,RAW-Dual [2]; [8],1.28
COc1ccc(-c2oc3c(CC=C(C)C)c(OC4OC(CO)C(O)C(O)C4O)cc(O)c3c(=O)c2OC2OC(C)C(O)C(O)C2O)cc1 (stereo not given),NF-kB SEAP reporter activity,RAW-Dual [1]; [4],0.89
same,NF-kB SEAP reporter activity,RAW-Dual [1]; [5],1.13
C=C1CCCC2(C)C=C3OC(=O)C(C)=C3CC12 (stereo not given),NF-kB SEAP reporter activity,RAW-Dual [1]; [4],0.726
same,NF-kB SEAP reporter activity,RAW-Dual [1]; [5],1.14
C=C1CCCC2(C)C=C3OC(=O)C(C)=C3CC12 (stereo not given) (library stock concentration (final ~1000-fold dilution): 10 mM),NF-kB SEAP reporter activity,RAW-Dual [2]; agonist: LPS (TLR4) 0.1 ug/mL,1
same,NF-kB SEAP reporter activity,RAW-Dual [2]; [6],1.06
same,NF-kB SEAP reporter activity,RAW-Dual [2]; [7],1.52
same,NF-kB SEAP reporter activity,RAW-Dual [2]; [8],1.49
O=c1cc(-c2ccc(O)c(O)c2O)oc2ccccc12,NF-kB SEAP reporter activity,RAW-Dual [1]; [4],0.689
same,NF-kB SEAP reporter activity,RAW-Dual [1]; [5],1.05
O=c1cc(-c2ccc(O)c(O)c2O)oc2ccccc12 (library stock concentration (final ~1000-fold dilution): 10 mM),NF-kB SEAP reporter activity,RAW-Dual [2]; agonist: LPS (TLR4) 0.1 ug/mL,1.08
same,NF-kB SEAP reporter activity,RAW-Dual [2]; [6],0.88
same,NF-kB SEAP reporter activity,RAW-Dual [2]; [7],0.927
same,NF-kB SEAP reporter activity,RAW-Dual [2]; [8],0.532
CCOC(=O)C(CCc1ccccc1)NC(C)C(=O)N1C(C(=O)O)CC2CCCCC21 (stereo not given) (library stock concentration (final ~1000-fold dilution): 10 mM),NF-kB SEAP reporter activity,RAW-Dual [2]; agonist: LPS (TLR4) 0.1 ug/mL,1.25
same,NF-kB SEAP reporter activity,RAW-Dual [2]; [6],1
same,NF-kB SEAP reporter activity,RAW-Dual [2]; [7],1.01
same,NF-kB SEAP reporter activity,RAW-Dual [2]; [8],0.933
CCOC(=O)C(CCc1ccccc1)NC(C)C(=O)N1C(C(=O)O)CC2CCCCC21 (stereo not given),NF-kB SEAP reporter activity,RAW-Dual [1]; [4],0.911
same,NF-kB SEAP reporter activity,RAW-Dual [1]; [5],1.04
CCCCCCCCCCCCCCCC(=O)OC1C(SC)OC(C(NC(=O)C2CC(CCC)CN2C)C(C)Cl)C(O)C1O.Cl (stereo not given) (library stock concentration (final ~1000-fold dilution): 10 mM),NF-kB SEAP reporter activity,RAW-Dual [2]; agonist: LPS (TLR4) 0.1 ug/mL,0.968
same,NF-kB SEAP reporter activity,RAW-Dual [2]; [6],1.08
same,NF-kB SEAP reporter activity,RAW-Dual [2]; [7],0.877
same,NF-kB SEAP reporter activity,RAW-Dual [2]; [8],0.713
CCCCCCCCCCCCCCCC(=O)OC1C(SC)OC(C(NC(=O)C2CC(CCC)CN2C)C(C)Cl)C(O)C1O.Cl (stereo not given),NF-kB SEAP reporter activity,RAW-Dual [1]; [4],1.2
same,NF-kB SEAP reporter activity,RAW-Dual [1]; [5],0.983
